This excerpt belongs to a sample that is enriched for hits.
ROS inducer = raises reactive oxygen species in U2OS cancer cells; AID 624156; ROS induction (% of piperlongumine), % at 10 µM; hit rate 2% among 46,000; U2OS ROS induction, H2DCF-DA fluorescence; in the data active = ROS induction above about 79%, passing the limit was not always enough;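 note: 0% = DMSO vehicle median and 100% = reference compound median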
* hit, by the source's call.

SMILES	ROS inducer
Cc1[nH]c2ccccc2c1SCc1nnc(SCc2ccc(Cl)cc2)n1C	13.5
CCN(CC)C(=O)Cn1cc(SCC(=O)N(C(C)C)C(C)C)c2ccccc21	-15.2
O=C(N/N=C/c1c(O)cc(O)cc1O)c1ccccc1O	-13.7
C[C@H](CO)N1C[C@H](C)[C@H](CN(C)C(=O)Nc2ccc(C(F)(F)F)cc2)Oc2ccc(NC(=O)Nc3cccc4ccccc34)cc2CC1=O	2.3
COc1cccc(Nc2nc(C3(C)CC4(CC(C)OC4=O)C(=O)O3)cs2)c1 (stereo not given)	91.6*
C[C@@H]1CN([C@H](C)CO)C(=O)c2cccc(NC(=O)Nc3ccc(F)cc3)c2O[C@H]1CN(C)Cc1ccc(C(=O)Nc2ccccc2N)cc1	18.4
C[C@@H]1CN([C@@H](C)CO)C(=O)c2cccc(NC(=O)CCCCCC(=O)Nc3ccccc3N)c2O[C@@H]1CN(C)Cc1ccc(C(F)(F)F)cc1	42.0
CO[C@H]1C[C@@H]2CC[C@@H](C)[C@@](O)(O2)C(=O)C(=O)N2CCCC[C@H]2C(=O)O[C@H]([C@H](C)C[C@@H]2CC[C@@H](O)[C@H](OC)C2)CC(=O)[C@H](C)/C=C(\C)[C@@H](O)[C@@H](OC)C(=O)[C@H](C)C[C@H](C)/C=C/C=C/C=C\1C	98.4*
Cc1nn(C(N)=S)c2c1CC(COCCC(C)C)O2 (stereo not given)	-0.4
Cc1ccc(N(C(C)C(=O)Nc2cc(Cl)cc(Cl)c2)S(C)(=O)=O)cc1 (stereo not given)	9.5
C[C@H](CO)N1C[C@H](C)[C@H](CN(C)Cc2ccc(C(F)(F)F)cc2)Oc2ccc(NC(=O)Cn3cnnn3)cc2C1=O	1.4
Cc1cc(C(=O)Nc2cccc3c2O[C@H](CN(C)Cc2ccc(Oc4ccccc4)cc2)[C@H](C)CN([C@H](C)CO)C3=O)n(C)n1	18.1
C[C@H]1CN([C@@H](C)CO)C(=O)Cc2cc(NC(=O)Nc3cccc4ccccc34)ccc2O[C@@H]1CN(C)Cc1ccccc1	44.9
Cc1cc(Br)ccc1NC(=O)CN(C)S(=O)(=O)c1ccc(Cl)cc1	134.8*
CC(C)NC(=O)N(C)C[C@@H]1Oc2ccc(N(C)C)cc2C(=O)N([C@H](C)CO)C[C@@H]1C	-0.5
C[C@@H]1CN([C@@H](C)CO)C(=O)c2cccc(NC(=O)Nc3ccc(C(F)(F)F)cc3)c2O[C@H]1CN(C)Cc1ccc(C(=O)Nc2ccccc2N)cc1	91.0*
CCn1cc(C(=O)O)c(=O)c2cc(S(=O)(=O)N(C)C3CCCCC3)ccc21	-10.3
C[C@@H]1CN([C@H](C)CO)C(=O)Cc2cc(NS(=O)(=O)c3ccc(F)cc3)ccc2O[C@@H]1CN(C)Cc1ccc2c(c1)OCO2	19.1
C[C@@H]1CN([C@H](C)CO)C(=O)c2cc(NC(=O)NC3CCCCC3)ccc2O[C@H]1CN(C)Cc1ccc2c(c1)OCO2	-2.0
CCOc1ccc2nc(Nc3nc(C)c(CCC(C)C)c(=O)[nH]3)nc(C)c2c1	-0.1
Cc1ccc(S(=O)(=O)Nc2ccc3c(c2)C(=O)N([C@H](C)CO)C[C@H](C)[C@@H](CN(C)Cc2ccc4c(c2)OCO4)OCCCC[C@@H](C)O3)cc1	95.2*
CS/C(Nc1cccc(Cl)c1Cl)=C(/C#N)C(=O)c1cccs1	-11.9
CS(=O)(=O)N(CC(=O)Nc1c(F)cccc1F)c1cccc(Cl)c1Cl	5.9
CCC(Sc1nnc(N)s1)C(=O)Nc1sc2c(c1C#N)CCCC2 (stereo not given)	-4.4
COc1ccc(Cl)cc1NC(=O)C(C)NS(=O)(=O)c1ccc(Br)cc1 (stereo not given)	-2.6
SMILES	ROS inducer
Cc1ccccc1-c1nnc(SCC(=O)Nc2ccc3c(c2)OCCO3)n1C	-9.9
C(=Nc1ccc(N2CCOCC2)cc1)c1ccc(Sc2nc3ccccc3[nH]2)o1	-4.0
COc1ccc(-c2cc(=O)c3c(O)cc(O)cc3o2)cc1	38.8
Clc1ccccc1/C=C/C=Nc1ccc(N2CCOCC2)cc1	128.5*
Cc1cccc(Nc2nnc(-c3ccc(C)c(S(=O)(=O)NCCO)c3)c3ccccc23)c1	13.8
CCOC(=O)Cc1cc(C(=O)c2ccc(OC)cc2)sc1-c1ccc(OC)cc1	27.2
COc1ccc([Si](C)(C)[C@@H]2[C@@H](CCO)O[C@]3(C(=O)N(Cc4ccc(NC(C)=O)cc4)c4ccccc43)[C@H]2C)cc1	93.2*
FC(F)(F)c1nnc2n1Nc1nc3ccccc3nc1S2	703.6*
Cc1ccccc1OCC(=O)Nc1ccccc1NC(=O)c1ccco1	-5.5
C[C@H]1CN([C@@H](C)CO)C(=O)Cc2cc(NC(=O)Nc3cccc4ccccc34)ccc2O[C@@H]1CN(C)Cc1ccc(-c2ccccc2)cc1	131.6*
c1ccc(-c2nsc(N3CCOCC3)n2)cc1	10.0
C[C@@H]1CN([C@@H](C)CO)C(=O)c2cc(NC(=O)Cc3ccccc3)ccc2O[C@@H]1CN(C)S(=O)(=O)c1cn(C)cn1	-5.6
C/C=C/[C@H](CCn1cc(CCO)nn1)[Si](C)(C)c1ccc(OC)cc1	2.8
C[C@@H]1CCCCO[C@H](CN(C)S(=O)(=O)c2ccc(Cl)cc2)[C@@H](C)CN([C@H](C)CO)C(=O)c2cc(NS(=O)(=O)c3ccc(Cl)cc3)ccc2O1	50.8
CC(C)NC(=O)N(C)C[C@@H]1Oc2ccc(NC(=O)Cc3cn(C)c4ccccc34)cc2C(=O)N([C@H](C)CO)C[C@@H]1C	13.0
Cc1cc(/C=C2/SC(=O)N(c3ccccc3)C2=O)c(C)n1-c1cccnc1	46.3
C[C@H]1CN([C@@H](C)CO)C(=O)Cc2cc(NC(=O)CCN3CCOCC3)ccc2O[C@@H]1CN(C)C	0.1
Cc1ccc(S(=O)(=O)N(C)CC(=O)Nc2ccc(Cl)cc2C(F)(F)F)cc1	21.6
Cc1noc(C)c1NC(=O)N(C)C[C@@H]1Oc2c(NC(=O)Nc3ccc4c(c3)OCO4)cccc2C(=O)N([C@H](C)CO)C[C@@H]1C	-4.7
C/C=C/[C@@H](CCn1cc([C@H](O)c2ccccc2)nn1)[Si](C)(C)c1ccc(OC)cc1	3.2
CC/C=C\C/C=C\C/C=C\C/C=C\C/C=C\C/C=C\CCC(=O)O	-6.1
CC(C)CNP(=O)(OC1CC(C)CCC1C(C)C)c1ccccc1 (stereo not given)	8.4
CCn1c(=O)c(=O)n(CC)c2cc(S(=O)(=O)NCc3cccs3)ccc21	-10.0
CS/C(NCC1CC1)=C(/C#N)C(=O)c1ccc(Cl)cc1	195.9*
NC(CC(=O)O)c1cccc([N+](=O)[O-])c1 (stereo not given)	35.2
COc1ccc(CSc2nnc(CSc3cccs3)n2C)cc1	87.3*
Cc1ccc(NC(=O)C(C)Oc2ccc(Br)cc2)c([N+](=O)[O-])c1 (stereo not given)	14.8
COc1cc(C2C(C#N)=C(C)Nc3oc(C)nc32)ccc1OCCN1CCOCC1 (stereo not given)	115.7*
COc1ccc([Si](C)(C)[C@H]2[C@H](CCO)O[C@@]3(C(=O)N(Cc4ccccc4)c4ccc(N5CCOC5=O)cc43)[C@@H]2C)cc1	35.9
